The source of these data is ChEMBL document CHEMBL3988442, “University of Dundee, Small-Polar-MMV Screening Library” (2021).

Assay [1] has as its target T1, Aspartate--tRNA(Asp/Asn) ligase (Mycobacterium tuberculosis (strain ATCC 25618 / H37Rv)) (UniProt P9WFW3). Note: in the data most compounds retested in dose-response had high values.
T1 sequence (whole entry): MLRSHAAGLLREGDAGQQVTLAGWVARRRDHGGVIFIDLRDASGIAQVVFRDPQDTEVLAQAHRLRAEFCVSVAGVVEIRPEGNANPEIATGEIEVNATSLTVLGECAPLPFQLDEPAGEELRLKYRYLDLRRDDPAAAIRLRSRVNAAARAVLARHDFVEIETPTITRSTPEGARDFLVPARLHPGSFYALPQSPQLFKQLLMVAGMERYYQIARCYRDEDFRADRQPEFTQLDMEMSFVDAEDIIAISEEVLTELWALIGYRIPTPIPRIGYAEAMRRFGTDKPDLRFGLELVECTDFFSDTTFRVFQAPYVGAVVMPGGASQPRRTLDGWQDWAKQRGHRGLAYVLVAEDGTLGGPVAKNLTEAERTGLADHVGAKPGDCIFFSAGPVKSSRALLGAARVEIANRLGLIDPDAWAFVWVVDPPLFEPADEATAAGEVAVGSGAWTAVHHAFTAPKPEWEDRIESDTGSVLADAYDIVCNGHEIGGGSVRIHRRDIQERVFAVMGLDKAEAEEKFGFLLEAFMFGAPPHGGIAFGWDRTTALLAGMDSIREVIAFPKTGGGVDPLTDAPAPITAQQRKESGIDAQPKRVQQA
The assay is described as follows: Assay for Asp RNA synthetase-1 from Mycobacterium tuberculosis. It is filed as functional. Also noted: scale not given: direction of the effect not stated beside the values. Conditions: 30 µM.

Assay [2] concerns the target Shiga toxin 2 (Escherichia coli O157:H7) (UniProt P09385+P09386). Nature of the assay: E. coli 0.157:H7 Shiga Toxin SOP - stx2 screening assay. It is filed as functional. Also noted: scale not given: direction of the effect not stated beside the values. To be noted: 30 µM.

`COc1cc(CNCc2c(C)nn(C)c2N(C)C)ccc1C`: the Percent Effect in assay [1] is -3.09%; in assay [2], 9.03%.
Take `O=C(N1CCOCC1)N1CCc2ncnc(NC3CC3)c2CC1`: the Percent Effect in assay [1] was 6.32%; in assay [2], -39.4%.
For `Cc1ccc(-c2cc(N)c(=O)n(CC(=O)NC3CCCCC3)n2)s1` the same measures were 1.95% and 13.1%.
Consider `COc1cccc(S(=O)(=O)NC2CNC(=O)C2)c1` (centres undefined), for which the Percent Effect was -3.48% in assay [1] and 3.09% in assay [2].
For `Cc1nn(C)c(C)c1C1CCCN1C(=O)c1ccc(Cl)o1` (centres undefined) the same measures were -1.9% and -17.4%.
`O=C(c1cccs1)N1C[C@H]2CC[C@@]3(N=C(c4ccccc4)NC3=O)[C@H]2C1`: the Percent Effect in assay [1] is -3.42%; in assay [2], -42.8%.
For `CN1CCN(C(=O)c2cccc(OCc3cscn3)c2)CC1` the same measures were 0.522% and -26.5%.
As for `O=C(NCCCn1ccnc1)N1CCN(c2cccs2)CC1`, the Percent Effect is -0.0463% in assay [1] and -102% in assay [2].
For `O=C1CO[C@@H]2CN(CC3CCOCC3)C[C@H]2N1CC1CC1` the same measures were 14.8% and 5.99%.
On the same counts, the results for `CCc1noc(C(C)N2CCN(c3ccc(C#N)cn3)CC2)n1` (centres undefined) are -2.49% and -26.5%.
For `Cn1cnc2c1C(COCC1CC1)CN(Cc1ccc3c(c1)OCO3)C2` (centres undefined), the Percent Effect in assay [1] is 0.999%; in assay [2], -23.1%.
For the compound `COCCN1C(=O)CCC12CCN(C(=O)CC1CC1)CC2`, the Percent Effect in assay [1] stood at 2.75%; in assay [2], 0.89%.
On the same counts, the results for `CC(C)S(=O)(=O)NCC1CCCN(C(=O)c2ccc3c(c2)CCC3)C1` (centres undefined) are 6.5% and 1.33%.
With `CCc1cnc(CN(C)C2CCN(CCS(C)(=O)=O)C2)o1` (centres undefined), the Percent Effect was 0.585% in assay [1] and -7.2% in assay [2].
For `Cc1noc(C)c1-c1cncc(C2CCCN2Cc2ccncc2)n1` (centres undefined) the same measures were 1.92% and -6.19%.
For `CCOC1CCCN(C(=O)c2cnc3c(cnn3C3CCCC3)c2)C1` (centres undefined) the same measures were 2.51% and 15.6%.
Turning to `CCOc1ccnc(N2CCN(C(=O)c3cn[nH]c3CC)CC2)n1`, the Percent Effect was -1.77% in assay [1] and 5.02% in assay [2].
